Laboratory results from PubChem BioAssay AID1029 (Sanford-Burnham Center for Chemical Genomics, 2008).
In all, about 110,000 compounds went through this assay and about 80 (0.07%) were called active. The entries come from a sample that favours actives as a whole. Unmarked numbers belong to inactive results.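 Rule for the calls: active = inhibition above the mean of the plate negative controls plus 5 SD (cut at about 13% in these data); inactive = the rest.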

Assay: blockers of IgG-bead uptake by macrophages – imaging, J774A.1 cells, IgG beads, primary screen (AID 1029);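 note: phagocytic index as fraction of beads internalized from green versus red external bead signal; plate controls were DMSO negative control for no effect and cytochalasin-D positive control for full effect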
Conditions: J774A.1 macrophage IgG-bead phagocytosis, at 5 µM, stronger effect = higher value
`COc1cc2c(cc1/C=C1/NC(=O)N(c3ccccc3)C1=O)OCO2` gave an inhibition of -3.27%. With `O=C(NN1C(=O)C2C3C=CC(O3)C2C1=O)c1ccncc1` (centres undefined) the inhibition was -4.03%. In the case of `COc1ccc(C/C(C)=N/NC(=O)c2cc(C)oc2C)cc1`, the inhibition is reported as -3.05%. `c1ccc(-c2cc3c(NCC4COc5ccccc5O4)ncnc3s2)cc1` (centres undefined) gave an inhibition of -5.69%. With `O=C1CCCC(O)=C1N=Nc1ccc2ncsc2c1` the inhibition was 105% [artifact] (active). With `COc1ccc2nc(Nc3nc(-c4cc5ccccc5oc4=O)cs3)sc2c1` the inhibition was 0.77%. `COc1ccc(/C(C)=N/NC(=O)CCC(=O)Nc2ccc(Cl)cc2Cl)c(OC)c1` gave an inhibition of 0.09%. Molecule `Cc1ccc(NC(=O)CC2S/C(=N/N=C3\CCCc4ccccc43)NC2=O)cc1` (centres undefined) has an inhibition of -6.09%. `CCC(NC(=O)c1ccccc1NC(=O)c1ccccc1)C(=O)NNC(=O)CSc1nc2ccccc2o1` (centres undefined) showed an inhibition of -1.59%. In the case of `COC(=O)c1ccccc1NS(=O)(=O)c1ccc2[nH]c(=O)[nH]c2c1`, the inhibition is reported as -2.75%. In the case of `O=C(NC1CCN(Cc2ccccc2)CC1)c1c(F)cccc1F`, the inhibition is reported as 2.58%. For `Cc1ccc(S(=O)(=O)N(Cc2ccc(Cl)cc2)c2ccccc2C(=O)NCc2cccnc2)cc1`, the inhibition was -8.82%. With `O=C(CSc1nnc(-c2ccncc2)o1)NCc1ccc(Cl)cc1` the inhibition was -5.78%. `CCC1CCc2c(sc(NC(C)=O)c2C#N)C1` (centres undefined) showed an inhibition of -7.48%. With `CC(C)(C)C(=O)N1CCC[C@@]1(CO)C(=O)O` the inhibition was 0.17%. Molecule `Cc1cc(C(=O)NNC(=S)NC(C)c2ccccc2)cs1` (centres undefined) has an inhibition of -2.01%. `O=C(CNS(=O)(=O)c1ccccc1)NCC(=O)OCc1ccccc1F` showed an inhibition of -3.58%. `CCc1ccc(NC(=O)CC2C(=O)NCCN2C(=S)Nc2ccccc2)cc1` (centres undefined) showed an inhibition of 0.25%. For `CN(C)CCNC(=O)/C(=C/c1cccc([N+](=O)[O-])c1)NC(=O)c1ccccc1`, the inhibition was -4.59%. In the case of `COc1cc(/C=C/C(=O)N2c3ccccc3Sc3ccc(C(F)(F)F)cc32)cc(OC)c1OC`, the inhibition is reported as -3.45%. With `COc1ccccc1N1CCN(CC(=O)NC(=O)NCc2ccco2)CC1` the inhibition was -5.49%. Molecule `CCNc1ccc(C(=O)OCC(=O)N2c3ccccc3NC(=O)C2(C)C)cc1[N+](=O)[O-]` has an inhibition of -2.95%. Work on `COc1cc(C(=O)NNC(=O)c2ccc(S(=O)(=O)N3CCCCC3)cc2)cc(OC)c1OC` yielded an inhibition of -4.43%. For `C=CCc1ccccc1OCC(=O)N/N=C/c1ccccc1OCC`, the inhibition was 1.26%. `COCCn1c(SCC(=O)Nc2ccc3c(c2)CCC3)nc2ccccc2c1=O` gave an inhibition of -6.84%. For `CC(C)CNC(=S)Nc1ccc(F)cc1`, the inhibition was -3.14%. `CCn1ncc(CNC(=O)C2(C)CC2(Br)Br)c1C` (centres undefined) gave an inhibition of -2.71%. Work on `O=C(O)c1ccc2c(c1)C(=O)N(NC(=O)c1ccc(O)cc1)C2=O` yielded an inhibition of -5.14%. Molecule `CCCCN(CC)C(=S)Nc1ccc2nc3n(c(=O)c2c1)CCCCC3` has an inhibition of -7.14%. Work on `COc1ccc(NC(=S)NC2CCS(=O)(=O)C2)cc1` (centres undefined) yielded an inhibition of -3.06%. For `Cc1ccc(/C=C/C(=O)Nc2cc(S(=O)(=O)N3CCCCCC3)ccc2OCC(F)(F)F)o1`, the inhibition was -12.4%. `Cc1nn(-c2ccccc2)c2c1C(c1cccc([N+](=O)[O-])c1)N(c1ccccc1)C(=O)N2` (centres undefined) gave an inhibition of -9.61%. In the case of `O=[N+]([O-])c1cccc(C2=NCCS2)c1`, the inhibition is reported as 0.05%. With `CCCc1nc(SCC(=O)Nc2ccc(S(=O)(=O)N(C)C)cc2)c2ccccc2n1` the inhibition was -8.66%. With `O=C(CN1CCSCC1)N/N=C/c1ccc(F)cc1F` the inhibition was 117% (active). With `CCc1cccc(NC(=O)CCC(=O)O)c1` the inhibition was -2.13%. In the case of `CN(C)c1ccc(/C=N/NC(=O)c2ccc(Cn3cc(Br)cn3)o2)cc1`, the inhibition is reported as -0.35%. With `Cc1ccc(N(Cc2cc3ccccc3[nH]c2=O)C(=O)c2cccs2)cc1` the inhibition was 0.22%. For `CCCOC(=O)c1ccc(N2C(=O)c3ccccc3C2=O)cc1`, the inhibition was -13.4%. `COCCNC(=O)c1ccccc1NS(=O)(=O)c1ccc(C)c([N+](=O)[O-])c1` gave an inhibition of -2.99%. With `CCC1C=C(c2ccccc2)C=CN=C1N(CC)CC` (centres undefined) the inhibition was -1.57%. Molecule `CC(=O)NC(Cc1ccccc1)C(=O)NC1CCN(c2ncccc2[N+](=O)[O-])CC1` (centres undefined) has an inhibition of 1.47%. Molecule `Cc1ccc(C)c(NC(=O)CCC(=O)NNC(=O)c2cccs2)c1` has an inhibition of 1.58%. With `CC1CCCCN1S(=O)(=O)c1ccc(S(=O)(=O)N(CC(=O)Nc2ccccc2)Cc2cccs2)cc1` (centres undefined) the inhibition was -1.49%. `COCCNc1nc(N)c([N+](=O)[O-])c(NCCO)n1` gave an inhibition of -3.97%. `O=C(N/N=C/c1ccc(Br)o1)c1cncc(Br)c1` gave an inhibition of -4.83%. `Cc1nc2c(C(=O)NCc3cccs3)cnn2c(C)c1Cc1ccc(F)cc1` gave an inhibition of -10.6%. For `NC1=C([N+](=O)[O-])C(c2ccccc2)C2=C(CCCC2=O)O1` (centres undefined), the inhibition was -3.95%. `S=C(NCC1COc2ccccc2O1)Nc1ccc(Br)cc1` (centres undefined) showed an inhibition of -5.67%. `COc1ccc(Cc2nnc(N/N=C/c3ccccc3O)[nH]c2=O)cc1OC` showed an inhibition of -6.04%. `CCc1ccc(-c2cc(C(=O)NN3CCN(C)CC3)c3ccccc3n2)cc1` gave an inhibition of -2.84%. In the case of `O=C(Cn1cc(C(F)(F)F)ccc1=O)N/N=C/c1ccc(Cl)cc1Cl`, the inhibition is reported as -1.82%. `Cc1ccccc1Cn1nc(C)c(NC(=O)C(F)(F)F)c1C` gave an inhibition of -2.43%. Work on `Cc1ccccc1N(C(=O)Cc1cccs1)C(C(=O)NC1CCCCC1)c1cn(C)nc1C` (centres undefined) yielded an inhibition of -10.4%. For `COc1ccc(/C=C/C(=O)OCC(=O)NCc2cccs2)cc1OC`, the inhibition was -8.33%. Work on `S=C(NCc1ccc(Cl)cc1)NC1CCCCC1` yielded an inhibition of -3.92%. Work on `O=C(/C=C/NCc1ccc(F)cc1)c1ccccc1` yielded an inhibition of -1.23%. Molecule `CCCC/S(C)=N/S(=O)(=O)c1ccc(C)cc1` (centres undefined) has an inhibition of -3.8%. In the case of `COC(C(=O)NCc1ccccc1C)c1ccccc1` (centres undefined), the inhibition is reported as -6.05%. For `CCOc1ccccc1N1CCN(C(=S)Nc2ccc(S(N)(=O)=O)cc2)CC1`, the inhibition was -1.85%. In the case of `CCc1ccc(C2C(C#N)=C(N)N(N(C)C)C3=C2C(=O)CCC3)s1` (centres undefined), the inhibition is reported as -3.98%. `CCC(=O)/C=C1\Sc2ccccc2N1CC` showed an inhibition of -1.58%. Work on `COc1ccc(OCc2cn3c(C)cc(C)nc3n2)cc1` yielded an inhibition of -0.34%. In the case of `COc1ccc(S(=O)(=O)NC(C)C)cc1C(=O)NC1CCCCC1`, the inhibition is reported as -3.85%. In the case of `COc1ccc(/C=N/NC(=O)c2ccc(Cl)cc2)cc1COC(C)=O`, the inhibition is reported as -2.06%. With `COC(=O)c1ccccc1NC(=S)NC(=O)c1ccccc1F` the inhibition was -2.31%. In the case of `Cc1nnc(SCc2cc(=O)[nH]c(N3CCN(Cc4ccccc4)CC3)n2)s1`, the inhibition is reported as 55.5% (active). In the case of `CC(C)(C)NCCCOc1ccc(Cl)cc1C(C)(C)C`, the inhibition is reported as -2.22%. With `CCOc1ccc2nc(NC(=O)c3cc([N+](=O)[O-])ccc3N3CCOCC3)sc2c1` the inhibition was 3.64%. Molecule `O=C(c1cncc(Br)c1)N1CCN(c2ccc([N+](=O)[O-])cc2)CC1` has an inhibition of 1%. Molecule `O=C(NC(=S)Nc1cc(C(F)(F)F)ccc1N1CCOCC1)c1ccc(-c2cccc(Cl)c2)o1` has an inhibition of -11.9%. With `O=C(Nc1ccccc1)/C(=C/c1ccc([N+](=O)[O-])cc1)NC(=O)c1ccccc1` the inhibition was -6.22%. Work on `COc1ccc(C2CC(c3ccccc3)=NN2C(=O)CSc2nccc(=O)[nH]2)cc1` (centres undefined) yielded an inhibition of -11.3%. With `Cc1ccnc(NC(=O)Cn2ccc([N+](=O)[O-])n2)c1` the inhibition was -6.53%. For `Cc1ccc(NC(=O)CSCC(=O)NC2CCCCC2)cc1`, the inhibition was 6.8%. Work on `COc1cc(/C=C/C(=O)O)cc(S(=O)(=O)Nc2ccccc2SC)c1OC` yielded an inhibition of -5.74%. Work on `COc1ccc(C(=O)CSc2nnc(NC(=O)C3CC(=O)N(c4cccc(OC)c4)C3)s2)cc1` (centres undefined) yielded an inhibition of 6.45%. `Cc1nn(Cc2ccc(F)cc2)c(C)c1NC(=O)c1cccnc1Cl` showed an inhibition of -2.17%. Molecule `CCOc1ccc(C(=O)NC(=S)Nc2ccc(NC(=O)C(C)C)cc2)cc1[N+](=O)[O-]` has an inhibition of -0.7%. Molecule `CC(=O)c1ccc2c(c1)c1ccccc1n2CC(C)C` has an inhibition of 0.3%. `O=C(CN1CCc2ccccc21)NC(c1ccccc1)c1ccccc1` showed an inhibition of -5.11%. Molecule `COc1ccccc1-c1nnc(NC(=O)c2ccc3ncsc3c2)o1` has an inhibition of -6.06%. `CC(C)C(=O)Nc1ccc(C(=O)NNC(=O)c2cccs2)cc1` gave an inhibition of -0.44%. Work on `CC(C)(C)C1CCC(=NNC(=O)c2cc(-c3ccccc3)n[nH]2)CC1` (centres undefined) yielded an inhibition of 0.48%. For `Cc1ccccc1OCC(=O)Nc1nc(C)c(C(=O)N(C)C)s1`, the inhibition was -2.14%. With `C/C(=N\N1CCN(Cc2ccc(C)cc2)CC1)c1ccco1` the inhibition was -3.06%. Work on `COc1ccc(NC(=S)NCc2cccs2)c(OC)c1` yielded an inhibition of 0.55%. For `C/C(=N\NC(=O)Cc1ccc(F)cc1)c1ccc(F)cc1`, the inhibition was -0.05%. In the case of `S=C(NCCc1ccccc1)NCC1CCCO1` (centres undefined), the inhibition is reported as 2.03%. `CCOc1ccc(Oc2nc(C)cc(OC)n2)nn1` showed an inhibition of -0.15%. `Cc1ccccc1C1=NC(C(F)(F)F)(C(F)(F)F)c2c(n(-c3ccc(F)cc3)c(=O)[nH]c2=O)N1` showed an inhibition of -2.94%. `O=C(NC(=O)N1CCOCC1)c1ccccc1` gave an inhibition of -2.51%. For `COc1ccc([C@H]2[C@H](C(C)=O)N3N=Cc4ccccc4C3C23C(=O)OC(C)(C)OC3=O)cc1` (some centres undefined), the inhibition was 5.33%. `Cc1ccc(SCCC(=O)NC(C(C)C)C(C)C)cc1` gave an inhibition of -6.42%.
